SW480 rereplic = induces DNA re-replication in SW480 colon adenocarcinoma cells | SW480 DNA re-replication, Hoechst DNA content imaging, 48 h | Potency, µM (top dose mostly 46.1 µM), inactives show at the top dose re-replication activation, actives largely listed as activators | actives 1.8% (n = 340,000); further: % of control where 0% means no effect; nearly all actives have a fitted effect of over 55% in size
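SW480 cells exposed to compounds for 48 hr at 37 C, 5% CO2, then Hoechst-stained 40 min. Nuclear DNA content imaged by fluorescence scanning (405 nm excitation, 500-530 nm emission); re-replication scored as increased high-intensity nuclei.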
Gal4-VP16 FLuc = counter-screen for ROR gamma inhibitors: Gal4-VP16 reporter. Drosophila S2 Gal4-VP16 UAS-luciferase, luminescence, 20 h. Potency, µM (series often up to 53.6 µM), for the others: at the top dose activity, negative = inhibition, usual class: inhibitors. actives 3.5% (n = 310,000);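 further: Gal4-VP16 expression switched on by copper sulfate through the metallothionein promoter; on the % scale 0 is the no-effect control and ±100 the full control effect; nearly all actives have a fitted effect of over 50% in size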
ELG1 DNA repair = ELG1-dependent DNA repair inhibition; HEK293T ELG1-luciferase reporter, luminescence, 16 h; DNA damage induced by 5-fluorouridine; Potency, µM (series often up to 46.1 µM), inactives show at the highest dose activity change, negative = inhibition, hits mostly inhibitors; actives 2.3% (n = 330,000); AID 504467; further: on the % scale 0 is the no-effect control and ±100 the full control effect; nearly all actives have a fitted effect of over 55% in size
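Overnight (16 hr) co-exposure of 2,000 cells/well to 5-fluorouridine and compound at 37 °C preceded detection. Luciferase was quantified via ONE-Glo luminescence; loss of signal denotes inhibition.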
MCF10A rerep = DNA re-replication induction in MCF 10a cells; Potency, µM (doses to about 46.1 µM), without a hit: at the top dose activity, positive = re-replication, most hits filed as activators; actives 2.9% (n = 350,000); AID 624296; MCF 10A DNA re-replication, Hoechst nuclear intensity, 48 h; further: % of control where 0% means no effect; nearly all actives have a fitted effect of over 50% in size
RORg inh = ROR gamma (mouse) transcription inhibition. Potency, µM (highest dose often 53.6 µM), without a hit: top-dose activity change, negative = inhibition, hits mostly inhibitors. AID 2551. Drosophila S2 Gal4-RORgamma UAS-luciferase reporter, 20 h. actives 5.4% (n = 310,000). P51450; further: on the % scale 0 is the no-effect control and ±100 the full control effect; nearly all actives have a fitted effect of over 60% in size
Target sequence (P51450 whole entry, looked up, the tested form may be a part): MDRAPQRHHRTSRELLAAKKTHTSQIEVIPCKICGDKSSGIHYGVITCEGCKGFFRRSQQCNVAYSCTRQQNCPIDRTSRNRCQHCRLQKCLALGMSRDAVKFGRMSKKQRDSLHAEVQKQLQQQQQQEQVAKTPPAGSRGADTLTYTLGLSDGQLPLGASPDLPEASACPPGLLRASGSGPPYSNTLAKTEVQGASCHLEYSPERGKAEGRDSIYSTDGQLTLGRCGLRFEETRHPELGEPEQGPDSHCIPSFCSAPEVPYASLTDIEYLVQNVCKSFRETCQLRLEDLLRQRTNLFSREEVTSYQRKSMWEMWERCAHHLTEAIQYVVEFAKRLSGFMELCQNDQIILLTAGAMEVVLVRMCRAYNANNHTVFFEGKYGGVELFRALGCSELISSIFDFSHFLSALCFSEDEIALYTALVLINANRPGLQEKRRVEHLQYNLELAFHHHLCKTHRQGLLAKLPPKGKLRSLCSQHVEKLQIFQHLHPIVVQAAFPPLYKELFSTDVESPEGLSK
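Using a luciferase readout, inhibitors were identified by reduced reporter activity in Drosophila cells coexpressing a copper-inducible Gal4–ROR gamma fusion and UAS-driven Photinus luciferase, incubated 20 hr after 700 uM copper sulfate.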
Numbers without * were called inactive; [ ] = dose if it differs, or a comment. In the library only some 10% were active in any assay of this set; here they are far more common. The call rests on the fitted dose curve; in most records, active means well fitted curve in the direction sought with a large enough effect; inconclusive means small, poorly fitted or top-dose-only effect, or another doubt; inactive means no such curve, though single readings can be large; an effect the other way counts as inactive or inconclusive. Potency means the concentration at half of the fitted maximal effect.

Results for O=C(Cn1cc(C(F)(F)F)ccc1=O)N/N=C/c1ccccc1O ?
SW480 rereplic: 5.8µM*; Gal4-VP16 FLuc: 10µM*; ELG1 DNA repair: 18µM*; MCF10A rerep: 0%; RORg inh: 2µM*

Results for Cc1ccc(NC(=O)c2nc[nH]c2C(=O)N2CCN(C(=O)OC(C)(C)C)CC2)cc1 ?
SW480 rereplic: -6%[9.22 µM]; ELG1 DNA repair: inconclusive; MCF10A rerep: inconclusive

Results for COc1ccc(C=O)c2[nH]c3c(Cl)ncnc3c12 ?
SW480 rereplic: 6%; Gal4-VP16 FLuc: -1%; ELG1 DNA repair: inconclusive; MCF10A rerep: inconclusive; RORg inh: 3%

What do the screens show for `COc1ccc(-n2nc3c(N4CCC(C(=O)NCCc5ccccc5C)CC4)nnc(C)c3c2C)cc1`?
SW480 rereplic: inconclusive; Gal4-VP16 FLuc: -12%; ELG1 DNA repair: inconclusive; MCF10A rerep: 9.2µM*; RORg inh: 1%

How did CC(C)(C)OC(=O)NCCc1nnc(S(=O)(=O)Cc2ccc(Cl)cc2Cl)o1 do in these assays?
SW480 rereplic: inconclusive; Gal4-VP16 FLuc: 7.1µM*; ELG1 DNA repair: 15%; MCF10A rerep: 7.3µM*; RORg inh: inconclusive

How did Oc1ccc(/C=N/NC(=S)Nc2cccnc2)cc1O do in these assays?
SW480 rereplic: -1%; Gal4-VP16 FLuc: inconclusive; ELG1 DNA repair: 13%; MCF10A rerep: -2%; RORg inh: 8.9µM*

How did C=CCn1c(SCC(=O)c2cc(C)n(Cc3cccs3)c2C)nnc1-c1ccncc1 do in these assays?
SW480 rereplic: 0%[9.22 µM]; Gal4-VP16 FLuc: -6%; ELG1 DNA repair: 16µM*; MCF10A rerep: -12%; RORg inh: inconclusive

What do the screens show for `Cc1ccc(S(=O)(=O)NCC23C=CC(O2)C2C(=O)N(c4ccccc4)C(=O)C23)cc1` (centres undefined)?
SW480 rereplic: inconclusive; Gal4-VP16 FLuc: inconclusive; ELG1 DNA repair: 17%; MCF10A rerep: 4%; RORg inh: 8.9µM*

Results for Nc1nonc1-n1nnc(C(=O)N/N=C/c2ccccc2)c1CN1CCc2ccccc21 ?
SW480 rereplic: -10%; Gal4-VP16 FLuc: -7%; ELG1 DNA repair: -3%; MCF10A rerep: -4%; RORg inh: -8%

How did COc1ccc2[nH]c3c(N4CC(C)OC(C)C4)ncnc3c2c1 (centres undefined) do in these assays?
SW480 rereplic: -13%; Gal4-VP16 FLuc: -1%; ELG1 DNA repair: inconclusive; MCF10A rerep: -1%; RORg inh: 20%

Results for CC(=O)CSc1ncnc2sc3c(c12)CCC(C)C3 (centres undefined) ?
SW480 rereplic: -1%; Gal4-VP16 FLuc: inconclusive; ELG1 DNA repair: 13%; MCF10A rerep: -2%; RORg inh: 3.2µM*

What do the screens show for `Cc1ccc(C)c(OCC(O)CN2CCN(CCN3C(=O)c4cccc5cccc(c45)C3=O)CC2)c1` (centres undefined)?
SW480 rereplic: inconclusive; Gal4-VP16 FLuc: inconclusive; ELG1 DNA repair: 18µM*; MCF10A rerep: inconclusive; RORg inh: -4%

Results for CN(CC(=O)Nc1cccc(F)c1)C(=O)CCNC(=O)c1ccco1 ?
SW480 rereplic: 12%; ELG1 DNA repair: 20%; MCF10A rerep: inconclusive

Results for CCc1ccc(NC(=S)NC(=O)c2c(-c3ccccc3Cl)noc2C)cc1 ?
SW480 rereplic: -9%; Gal4-VP16 FLuc: inconclusive; ELG1 DNA repair: -4%; MCF10A rerep: 0%; RORg inh: 2.5µM*

What do the screens show for `CN(CC(=O)NC(=O)NCc1ccco1)Cc1nc2ccccc2c(=O)[nH]1`?
SW480 rereplic: 5.2µM*; Gal4-VP16 FLuc: 3.5µM*; ELG1 DNA repair: -17%; MCF10A rerep: inconclusive; RORg inh: 1µM*

How did O=C1CCCN=C(Nc2ccc(F)c(Cl)c2)S1 do in these assays?
SW480 rereplic: inconclusive; Gal4-VP16 FLuc: inconclusive; ELG1 DNA repair: 27%; MCF10A rerep: 6%; RORg inh: 2%

How did CCc1ccc(C(=O)CN2C(=O)C(C)N(c3ccc(C)cc3)C2=O)cc1 (centres undefined) do in these assays?
SW480 rereplic: 0%; Gal4-VP16 FLuc: 4%; ELG1 DNA repair: 29%; MCF10A rerep: -6%; RORg inh: 13%

Results for COc1ccc(NS(=O)(=O)c2cc([N+](=O)[O-])ccc2N/N=C/c2c(C)[nH]c3ccccc23)cc1 ?
SW480 rereplic: 15%; MCF10A rerep: 9.2µM*

What do the screens show for `COc1ccc(CNS(=O)(=O)c2ccc(-c3ccc(=O)[nH]n3)o2)cc1`?
SW480 rereplic: -43%; Gal4-VP16 FLuc: 0%; ELG1 DNA repair: inconclusive; MCF10A rerep: 13%; RORg inh: 3%

What do the screens show for `O=c1cc(-c2ccc(Cl)cc2)[nH]c2ccccc12`?
SW480 rereplic: inconclusive; Gal4-VP16 FLuc: -6%; ELG1 DNA repair: 8%; MCF10A rerep: 15µM*; RORg inh: 30%

What do the screens show for `Cc1cccc(NC(=O)Cn2c(O)c(N=NC(N)=S)c3ccccc32)c1`?
SW480 rereplic: 24%; Gal4-VP16 FLuc: inconclusive; ELG1 DNA repair: inconclusive; MCF10A rerep: 0%; RORg inh: inconclusive

How did COCCN(C(=S)Nc1cc(C)cc(C)c1)C(C)c1cccnc1 (centres undefined) do in these assays?
SW480 rereplic: -1%; Gal4-VP16 FLuc: inconclusive; ELG1 DNA repair: inconclusive; MCF10A rerep: 17%; RORg inh: 28%

What do the screens show for `CCN(CC)S(=O)(=O)c1ccc(-n2cnc3cc(C)c(C)cc32)nc1`?
SW480 rereplic: 0%; Gal4-VP16 FLuc: -6%; ELG1 DNA repair: 9%; MCF10A rerep: 1%; RORg inh: 15%

Results for N=c1c(C(=O)NCC2CCCO2)cc2c(=O)n3ccccc3nc2n1Cc1ccccc1 (centres undefined) ?
SW480 rereplic: 2.6µM*; Gal4-VP16 FLuc: -1%; ELG1 DNA repair: -15%; MCF10A rerep: 3.7µM*; RORg inh: -34%

What do the screens show for `CN(C(=O)CSc1nc2ccccc2c(=O)n1-c1ccc(F)cc1F)C1CCS(=O)(=O)C1` (centres undefined)?
SW480 rereplic: 0%; ELG1 DNA repair: 11%; MCF10A rerep: -1%

Results for Cc1ccc(N2C(=S)N=C(Nc3ccccc3C)C23CCOC(C)(C)C3)cc1 (centres undefined) ?
SW480 rereplic: 18%; Gal4-VP16 FLuc: 13µM*; ELG1 DNA repair: 0%; MCF10A rerep: 4%; RORg inh: 4.5µM*

How did S=C1NCCc2ccccc2C1c1ccccc1Cl (centres undefined) do in these assays?
SW480 rereplic: 1%; Gal4-VP16 FLuc: 3.5µM*; ELG1 DNA repair: -1%; MCF10A rerep: 13%; RORg inh: 7.9µM*

Results for O=C(NCCN1C(=O)S/C(=C\c2cccs2)C1=O)c1ccc(=O)[nH]c1 ?
SW480 rereplic: -4%; Gal4-VP16 FLuc: 4%; ELG1 DNA repair: -1%; MCF10A rerep: 2%; RORg inh: 25%

What do the screens show for `O=C(CSc1nc2ccccc2nc1SCC(=O)N1CCOCC1)N1CCOCC1`?
SW480 rereplic: -7%; ELG1 DNA repair: 3%; MCF10A rerep: -2%; RORg inh: -5%[0.365 µM]
